# Experimental data reported in article PMC7862700, “An all-to-all approach to the identification of sequence-specific readers for epigenetic DNA modifications on cytosine”.
# Experiments:
# Assay in all cases: DAPPL (digital affinity profiling via proximity ligation, sequencing); 10 mM Tris-HCl pH 7.5, 50 mM NaCl, 1 mM DTT, 4% glycerol, room temperature, 30 min; GST-TFs on glutathione beads, 16-mer random dsDNA library, 0.1% formaldehyde crosslink after washing; high values mean tight binding
# [1] = biological target: T1, FEV (Homo sapiens, UniProt Q99581 1-238); settings: protein: recombinant; tags: N-terminal GST; dsDNA, one strand shown
# T1 sequence: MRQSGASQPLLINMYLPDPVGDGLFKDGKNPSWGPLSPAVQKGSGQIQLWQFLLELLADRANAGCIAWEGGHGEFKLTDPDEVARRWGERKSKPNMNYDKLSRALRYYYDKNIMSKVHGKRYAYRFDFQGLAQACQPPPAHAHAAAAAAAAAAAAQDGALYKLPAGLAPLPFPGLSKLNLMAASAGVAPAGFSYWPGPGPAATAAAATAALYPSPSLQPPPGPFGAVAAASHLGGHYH
# How it was run: (§1)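 Yeast served to express human transcription factors as GST fusions, which were then captured on glutathione beads and labelled with DNA barcodes. Pooled with a tag-only sample, they were incubated with 200 nmole of a 16-mer random double-stranded DNA library for 30 min at room temperature in Tris/NaCl/DTT/glycerol buffer, washed, crosslinked with 0.1% formaldehyde, ligated by proximity, amplified by PCR and sequenced. Dividing each hexamer's read frequency for a factor by its frequency for the tag-only sample gives the binding signal.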
# [2] = biological target: ETV5 (Homo sapiens, UniProt P41161 1-510); settings: protein: recombinant; tags: N-terminal GST; dsDNA, one strand shown
# Chain of ETV5 (P41161 whole entry): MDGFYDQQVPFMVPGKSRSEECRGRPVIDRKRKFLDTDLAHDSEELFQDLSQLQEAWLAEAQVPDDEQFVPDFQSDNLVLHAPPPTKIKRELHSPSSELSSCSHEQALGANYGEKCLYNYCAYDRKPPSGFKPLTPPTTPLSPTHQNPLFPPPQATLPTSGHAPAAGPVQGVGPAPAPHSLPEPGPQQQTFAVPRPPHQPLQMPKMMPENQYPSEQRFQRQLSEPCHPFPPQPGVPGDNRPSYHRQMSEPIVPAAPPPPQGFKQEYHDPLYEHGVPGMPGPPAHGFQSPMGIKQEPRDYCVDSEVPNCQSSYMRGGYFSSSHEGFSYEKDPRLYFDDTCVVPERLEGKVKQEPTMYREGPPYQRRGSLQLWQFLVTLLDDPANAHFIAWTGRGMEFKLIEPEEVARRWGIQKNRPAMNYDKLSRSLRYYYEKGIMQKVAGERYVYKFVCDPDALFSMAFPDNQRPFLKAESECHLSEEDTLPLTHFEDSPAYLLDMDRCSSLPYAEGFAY
# How it was run: as §1
# [3] = biological target: HSF1 (Homo sapiens, UniProt Q00613 1-529); settings: protein: recombinant; tags: N-terminal GST; chain copies: 3; dsDNA, one strand shown
# Chain of HSF1 (Q00613 whole entry): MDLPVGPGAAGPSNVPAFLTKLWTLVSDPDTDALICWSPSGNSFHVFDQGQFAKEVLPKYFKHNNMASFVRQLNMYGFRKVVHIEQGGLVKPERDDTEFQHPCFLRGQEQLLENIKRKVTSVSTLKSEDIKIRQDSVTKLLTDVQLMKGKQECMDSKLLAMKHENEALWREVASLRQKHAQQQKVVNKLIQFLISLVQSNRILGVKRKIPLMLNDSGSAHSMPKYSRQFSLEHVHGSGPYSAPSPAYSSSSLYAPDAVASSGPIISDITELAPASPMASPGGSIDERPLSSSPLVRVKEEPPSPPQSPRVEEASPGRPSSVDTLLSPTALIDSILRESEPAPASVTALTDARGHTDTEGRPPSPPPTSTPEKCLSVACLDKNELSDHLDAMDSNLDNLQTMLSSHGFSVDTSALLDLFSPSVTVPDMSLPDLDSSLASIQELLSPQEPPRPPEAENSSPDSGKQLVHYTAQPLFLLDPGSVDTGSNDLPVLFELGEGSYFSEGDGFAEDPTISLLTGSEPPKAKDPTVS
# How it was run: as §1
# [4] = biological target: T2, SPIC (Homo sapiens, UniProt Q8N5J4 1-248); settings: protein: recombinant; tags: N-terminal GST; dsDNA, one strand shown
# T2 sequence: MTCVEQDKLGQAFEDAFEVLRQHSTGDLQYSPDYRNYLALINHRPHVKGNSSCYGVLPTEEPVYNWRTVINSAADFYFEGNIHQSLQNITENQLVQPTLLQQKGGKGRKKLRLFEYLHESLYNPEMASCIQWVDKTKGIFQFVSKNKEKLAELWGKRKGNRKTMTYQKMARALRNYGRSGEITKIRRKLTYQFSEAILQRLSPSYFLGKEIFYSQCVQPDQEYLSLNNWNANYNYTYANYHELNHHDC
# How it was run: as §1
# [5] = biological target: ELF4 (Homo sapiens, UniProt Q99607 1-663); settings: protein: recombinant; tags: N-terminal GST; dsDNA, one strand shown
# Chain of ELF4 (Q99607 whole entry): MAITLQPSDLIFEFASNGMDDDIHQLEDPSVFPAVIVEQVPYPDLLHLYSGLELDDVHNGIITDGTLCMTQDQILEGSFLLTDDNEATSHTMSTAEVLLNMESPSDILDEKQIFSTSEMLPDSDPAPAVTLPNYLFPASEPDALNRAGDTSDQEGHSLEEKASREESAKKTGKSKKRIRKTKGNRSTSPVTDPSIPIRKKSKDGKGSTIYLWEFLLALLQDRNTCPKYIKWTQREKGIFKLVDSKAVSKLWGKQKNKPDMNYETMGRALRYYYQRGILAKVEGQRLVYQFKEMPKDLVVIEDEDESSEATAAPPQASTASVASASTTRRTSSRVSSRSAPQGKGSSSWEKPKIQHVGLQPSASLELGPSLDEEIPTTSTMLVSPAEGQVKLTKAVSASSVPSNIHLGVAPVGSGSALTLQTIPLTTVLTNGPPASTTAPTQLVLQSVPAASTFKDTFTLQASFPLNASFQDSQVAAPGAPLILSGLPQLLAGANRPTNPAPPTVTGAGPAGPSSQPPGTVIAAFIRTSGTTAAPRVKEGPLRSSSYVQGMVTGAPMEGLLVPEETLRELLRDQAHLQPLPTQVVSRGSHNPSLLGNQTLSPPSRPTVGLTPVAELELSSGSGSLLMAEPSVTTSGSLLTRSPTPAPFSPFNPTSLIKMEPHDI
# How it was run: as §1
# [6] = biological target: T3, ELK4 (Homo sapiens, UniProt P28324-2 1-405); settings: protein: recombinant; tags: N-terminal GST; dsDNA, one strand shown
# T3 sequence: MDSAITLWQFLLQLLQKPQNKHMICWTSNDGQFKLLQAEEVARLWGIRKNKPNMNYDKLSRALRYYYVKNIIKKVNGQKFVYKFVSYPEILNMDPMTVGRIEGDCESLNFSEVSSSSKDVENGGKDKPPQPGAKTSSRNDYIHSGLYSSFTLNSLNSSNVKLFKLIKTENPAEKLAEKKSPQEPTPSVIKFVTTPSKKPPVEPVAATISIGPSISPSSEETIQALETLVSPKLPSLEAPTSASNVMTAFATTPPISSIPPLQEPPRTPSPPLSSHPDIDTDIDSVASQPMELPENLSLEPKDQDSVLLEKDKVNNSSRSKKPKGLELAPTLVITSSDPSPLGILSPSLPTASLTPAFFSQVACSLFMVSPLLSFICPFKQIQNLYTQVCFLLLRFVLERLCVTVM
# How it was run: as §1
# [7] = biological target: T4, ETV2 (Homo sapiens, UniProt O00321 1-342); settings: protein: recombinant; tags: N-terminal GST; dsDNA, one strand shown
# T4 sequence: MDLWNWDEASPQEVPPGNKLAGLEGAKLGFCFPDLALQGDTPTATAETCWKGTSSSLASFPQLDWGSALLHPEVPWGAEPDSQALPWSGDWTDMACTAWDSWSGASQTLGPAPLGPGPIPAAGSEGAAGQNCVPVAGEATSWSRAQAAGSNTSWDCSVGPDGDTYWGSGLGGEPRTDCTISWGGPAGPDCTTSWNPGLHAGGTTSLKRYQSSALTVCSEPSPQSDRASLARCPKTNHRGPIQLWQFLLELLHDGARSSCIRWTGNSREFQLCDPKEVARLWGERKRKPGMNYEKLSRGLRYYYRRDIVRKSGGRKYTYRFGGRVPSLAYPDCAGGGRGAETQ
# How it was run: as §1
# [8] = biological target: T5, ELF3 (Homo sapiens, UniProt P78545 1-371); settings: protein: recombinant; tags: N-terminal GST; dsDNA, one strand shown
# T5 sequence: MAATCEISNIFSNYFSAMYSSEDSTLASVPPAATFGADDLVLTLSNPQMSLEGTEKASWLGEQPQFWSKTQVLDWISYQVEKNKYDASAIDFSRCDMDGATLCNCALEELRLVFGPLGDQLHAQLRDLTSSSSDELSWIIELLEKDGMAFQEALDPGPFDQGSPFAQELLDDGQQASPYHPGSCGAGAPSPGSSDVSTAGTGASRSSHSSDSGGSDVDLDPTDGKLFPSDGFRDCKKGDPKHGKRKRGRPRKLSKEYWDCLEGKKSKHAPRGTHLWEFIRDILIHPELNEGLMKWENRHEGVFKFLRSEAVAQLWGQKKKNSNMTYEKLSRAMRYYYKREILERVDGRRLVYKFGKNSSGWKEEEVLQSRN
# How it was run: as §1
# [9] = biological target: CRX (Homo sapiens, UniProt O43186 1-299); settings: protein: recombinant; tags: N-terminal GST; dsDNA, one strand shown
# Chain of CRX (O43186 whole entry): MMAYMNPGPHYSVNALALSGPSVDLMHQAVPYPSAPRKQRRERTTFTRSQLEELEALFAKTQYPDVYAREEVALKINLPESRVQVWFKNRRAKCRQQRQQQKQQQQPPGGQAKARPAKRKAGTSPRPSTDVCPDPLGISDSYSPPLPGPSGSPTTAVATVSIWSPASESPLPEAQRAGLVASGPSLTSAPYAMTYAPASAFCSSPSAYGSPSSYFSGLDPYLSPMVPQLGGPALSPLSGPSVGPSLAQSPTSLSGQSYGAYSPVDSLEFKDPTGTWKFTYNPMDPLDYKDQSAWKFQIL
# How it was run: as §1
# [10] = biological target: ETV1 (Homo sapiens, UniProt P50549 1-477); settings: protein: recombinant; tags: N-terminal GST; dsDNA, one strand shown
# Chain of ETV1 (P50549 whole entry): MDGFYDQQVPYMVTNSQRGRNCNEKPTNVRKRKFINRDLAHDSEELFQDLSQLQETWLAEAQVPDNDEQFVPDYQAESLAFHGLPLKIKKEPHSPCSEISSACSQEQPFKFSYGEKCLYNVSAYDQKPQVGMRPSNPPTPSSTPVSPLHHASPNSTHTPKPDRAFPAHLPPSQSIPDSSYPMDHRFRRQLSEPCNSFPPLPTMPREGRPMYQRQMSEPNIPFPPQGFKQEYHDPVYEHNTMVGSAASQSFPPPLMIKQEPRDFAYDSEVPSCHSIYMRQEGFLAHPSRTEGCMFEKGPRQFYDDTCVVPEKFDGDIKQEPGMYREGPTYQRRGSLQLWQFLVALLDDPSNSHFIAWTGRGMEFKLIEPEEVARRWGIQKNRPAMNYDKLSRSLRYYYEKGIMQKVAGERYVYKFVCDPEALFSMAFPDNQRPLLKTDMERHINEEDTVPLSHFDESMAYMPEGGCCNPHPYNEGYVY
# How it was run: as §1
# [11] = biological target: T6, ERF (Homo sapiens, UniProt P50548 1-548); settings: protein: recombinant; tags: N-terminal GST; dsDNA, one strand shown
# T6 sequence: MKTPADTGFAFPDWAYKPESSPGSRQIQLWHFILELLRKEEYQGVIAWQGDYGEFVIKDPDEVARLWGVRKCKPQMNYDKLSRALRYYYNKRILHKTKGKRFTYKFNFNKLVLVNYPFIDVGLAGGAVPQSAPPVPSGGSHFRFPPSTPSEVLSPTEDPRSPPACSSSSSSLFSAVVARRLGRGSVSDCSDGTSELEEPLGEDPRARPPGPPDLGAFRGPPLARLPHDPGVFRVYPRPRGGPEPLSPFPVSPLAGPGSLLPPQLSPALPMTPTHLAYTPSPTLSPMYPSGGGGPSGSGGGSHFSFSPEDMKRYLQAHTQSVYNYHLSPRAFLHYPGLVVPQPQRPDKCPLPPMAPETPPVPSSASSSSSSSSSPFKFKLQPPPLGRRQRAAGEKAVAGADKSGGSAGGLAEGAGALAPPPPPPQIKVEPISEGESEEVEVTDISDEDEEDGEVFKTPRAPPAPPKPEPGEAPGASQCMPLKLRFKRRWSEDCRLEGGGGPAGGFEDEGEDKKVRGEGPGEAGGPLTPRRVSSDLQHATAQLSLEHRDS
# How it was run: as §1
# [12] = biological target: T7, ETV3L (Homo sapiens, UniProt Q6ZN32 1-361); settings: protein: recombinant; tags: N-terminal GST; dsDNA, one strand shown
# T7 sequence: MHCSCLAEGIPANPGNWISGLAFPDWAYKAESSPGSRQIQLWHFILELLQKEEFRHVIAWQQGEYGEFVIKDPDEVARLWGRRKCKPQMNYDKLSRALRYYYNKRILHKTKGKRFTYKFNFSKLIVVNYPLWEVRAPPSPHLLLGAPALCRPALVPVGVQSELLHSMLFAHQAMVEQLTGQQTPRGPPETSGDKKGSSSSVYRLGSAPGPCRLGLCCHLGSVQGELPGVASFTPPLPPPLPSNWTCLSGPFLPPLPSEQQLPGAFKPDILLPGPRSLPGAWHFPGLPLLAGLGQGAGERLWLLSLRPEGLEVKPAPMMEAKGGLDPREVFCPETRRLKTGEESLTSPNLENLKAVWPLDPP
# How it was run: as §1
# [13] = biological target: T8, ETS2 (Homo sapiens, UniProt P15036 1-469); settings: protein: recombinant; tags: N-terminal GST; dsDNA, one strand shown
# T8 sequence: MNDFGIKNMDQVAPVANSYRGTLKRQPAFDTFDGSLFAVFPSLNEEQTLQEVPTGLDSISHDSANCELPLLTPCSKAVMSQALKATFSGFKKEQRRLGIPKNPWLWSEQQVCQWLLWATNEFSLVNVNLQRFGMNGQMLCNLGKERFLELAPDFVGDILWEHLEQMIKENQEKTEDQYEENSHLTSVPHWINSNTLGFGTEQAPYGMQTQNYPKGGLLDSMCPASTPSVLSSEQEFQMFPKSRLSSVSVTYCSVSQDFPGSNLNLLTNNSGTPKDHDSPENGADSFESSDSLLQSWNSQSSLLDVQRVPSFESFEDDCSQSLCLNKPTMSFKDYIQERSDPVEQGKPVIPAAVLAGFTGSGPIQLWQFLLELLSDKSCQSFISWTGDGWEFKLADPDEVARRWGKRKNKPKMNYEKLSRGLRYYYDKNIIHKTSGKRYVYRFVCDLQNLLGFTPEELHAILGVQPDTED
# How it was run: as §1
# [14] = biological target: T9, SPDEF (Homo sapiens, UniProt O95238 1-335); settings: protein: recombinant; tags: N-terminal GST; dsDNA, one strand shown
# T9 sequence: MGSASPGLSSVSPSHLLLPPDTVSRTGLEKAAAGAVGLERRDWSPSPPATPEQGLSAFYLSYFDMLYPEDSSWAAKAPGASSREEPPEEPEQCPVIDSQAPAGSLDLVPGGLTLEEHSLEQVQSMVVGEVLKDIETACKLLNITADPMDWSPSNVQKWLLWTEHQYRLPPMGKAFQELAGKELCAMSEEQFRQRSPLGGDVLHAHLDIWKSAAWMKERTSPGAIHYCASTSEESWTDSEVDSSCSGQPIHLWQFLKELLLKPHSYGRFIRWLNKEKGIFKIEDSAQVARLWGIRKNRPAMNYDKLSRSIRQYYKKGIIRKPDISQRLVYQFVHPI
# How it was run: as §1
# [15] = biological target: T10, ETV7 (Homo sapiens, UniProt Q9Y603 1-341); settings: protein: recombinant; tags: N-terminal GST; dsDNA, one strand shown
# T10 sequence: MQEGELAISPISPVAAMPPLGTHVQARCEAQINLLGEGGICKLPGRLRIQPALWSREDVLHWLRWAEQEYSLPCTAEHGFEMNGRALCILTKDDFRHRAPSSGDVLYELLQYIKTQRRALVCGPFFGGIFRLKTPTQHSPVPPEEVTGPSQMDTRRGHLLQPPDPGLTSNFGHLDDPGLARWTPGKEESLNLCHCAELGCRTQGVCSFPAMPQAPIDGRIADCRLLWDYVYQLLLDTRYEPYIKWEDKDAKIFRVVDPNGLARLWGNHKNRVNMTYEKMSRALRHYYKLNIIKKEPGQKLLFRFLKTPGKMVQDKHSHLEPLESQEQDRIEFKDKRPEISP
# How it was run: as §1
# [16] = biological target: T11, ELF5 (Homo sapiens, UniProt Q9UKW6-2 1-255); settings: protein: recombinant; tags: N-terminal GST; dsDNA, one strand shown
# T11 sequence: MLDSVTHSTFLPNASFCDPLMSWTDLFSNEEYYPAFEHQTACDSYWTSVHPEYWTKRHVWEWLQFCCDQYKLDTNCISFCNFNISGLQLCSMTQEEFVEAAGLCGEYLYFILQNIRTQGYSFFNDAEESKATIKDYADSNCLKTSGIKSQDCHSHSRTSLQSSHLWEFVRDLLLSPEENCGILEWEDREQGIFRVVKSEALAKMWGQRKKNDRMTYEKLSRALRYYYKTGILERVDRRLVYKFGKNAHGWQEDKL
# How it was run: as §1
# [17] = biological target: T12, ETV3 (Homo sapiens, UniProt P41162-2 1-143); settings: protein: recombinant; tags: N-terminal GST; dsDNA, one strand shown
# T12 sequence: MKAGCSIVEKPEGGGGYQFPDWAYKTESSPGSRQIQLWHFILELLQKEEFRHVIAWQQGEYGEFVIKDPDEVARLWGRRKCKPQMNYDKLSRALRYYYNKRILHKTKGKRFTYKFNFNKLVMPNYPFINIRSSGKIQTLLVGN
# How it was run: as §1
# [18] = biological target: ETV6 (Homo sapiens, UniProt P41212 1-452); settings: protein: recombinant; tags: N-terminal GST; dsDNA, one strand shown
# Chain of ETV6 (P41212 whole entry): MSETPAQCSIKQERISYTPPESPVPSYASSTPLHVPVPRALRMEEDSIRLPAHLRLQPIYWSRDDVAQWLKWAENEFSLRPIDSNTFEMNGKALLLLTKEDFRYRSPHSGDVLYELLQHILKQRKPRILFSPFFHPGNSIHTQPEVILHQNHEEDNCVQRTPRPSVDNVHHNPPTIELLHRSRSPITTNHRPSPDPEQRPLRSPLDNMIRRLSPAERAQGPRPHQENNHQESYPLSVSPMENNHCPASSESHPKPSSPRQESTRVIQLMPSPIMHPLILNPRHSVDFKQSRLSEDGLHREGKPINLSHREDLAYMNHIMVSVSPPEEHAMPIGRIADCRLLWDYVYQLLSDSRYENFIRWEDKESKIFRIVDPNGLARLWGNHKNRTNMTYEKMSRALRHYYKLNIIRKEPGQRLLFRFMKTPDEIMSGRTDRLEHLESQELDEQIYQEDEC
# How it was run: as §1
sequence,measurement,setting,value
CTAATT,binding signal,[1],"1.35 fold enrichment (6-mer frequency, TF over GST control)"
same,binding signal,[2],"1.28 fold enrichment (6-mer frequency, TF over GST control)"
same,binding signal,[3],"1.47 fold enrichment (6-mer frequency, TF over GST control)"
same,binding signal,[4],"1.46 fold enrichment (6-mer frequency, TF over GST control)"
same,binding signal,[5],"1.38 fold enrichment (6-mer frequency, TF over GST control)"
same,binding signal,[6],"1.27 fold enrichment (6-mer frequency, TF over GST control)"
same,binding signal,[7],"1.57 fold enrichment (6-mer frequency, TF over GST control)"
same,binding signal,[8],"1.48 fold enrichment (6-mer frequency, TF over GST control)"
same,binding signal,[9],"2.09 fold enrichment (6-mer frequency, TF over GST control)"
same,binding signal,[10],"1.26 fold enrichment (6-mer frequency, TF over GST control)"
same,binding signal,[11],"1.27 fold enrichment (6-mer frequency, TF over GST control)"
same,binding signal,[12],"1.23 fold enrichment (6-mer frequency, TF over GST control)"
same,binding signal,[13],"1.37 fold enrichment (6-mer frequency, TF over GST control)"
same,binding signal,[14],"1.17 fold enrichment (6-mer frequency, TF over GST control)"
same,binding signal,[15],"1.23 fold enrichment (6-mer frequency, TF over GST control)"
same,binding signal,[16],"1.22 fold enrichment (6-mer frequency, TF over GST control)"
same,binding signal,[17],"1.19 fold enrichment (6-mer frequency, TF over GST control)"
same,binding signal,[18],"1.33 fold enrichment (6-mer frequency, TF over GST control)"
